# Source: PubChem BioAssay
# A number with no mark means an inactive call. The list shows a part of the results. Active and inactive are the calls of the source. Unless noted, no stated cut-off is given here; in the data, active means inhibition above about 25%; inactive means the rest.
# Columns and labels:
# [1] = growth loss of phage-infected E. coli expressing H. pylori AddAB, confirmation, AddAB inhibitor project, absorbance, E. coli V3065, T4 phage, triplicate (AID 488942;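 active means mean inhibition above a set limit taken from the earlier primary screen, cut at about 13% in these data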;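 further: higher means less bacterial growth since AddAB block lets phage replicate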); settings: OD, at 11.9 µM, stronger effect = higher value, T4 phage with gene 2 nonsense mutations
# [2] = growth loss of RecBCD+ E. coli with mutant T4 phage, counter-screen for AddAB inhibitor project, absorbance, V66 E. coli (AID 488955;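 active means mean inhibition above the mean of solvent-only control wells plus 3 SD, cut at about 4% in these data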;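 further: optical density read after an 18 h incubation at 37 °C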); settings: OD growth, at 11.9 µM, stronger effect = higher value
# [3] = bacterial viability inhibition counter-screen, confirmation, counter-screen for AddAB inhibitor project, absorbance (AID 488956); settings: absorbance (AddAB counterscreen), at 11.9 µM, stronger effect = higher value
# [4] = growth loss of phage-infected RecBCD+ E. coli, confirmation, RecBCD inhibitor project, absorbance, E. coli V66, T4 gene 2 phage (AID 651982;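 active means mean inhibition over triplicates exceeding the hit threshold derived in the original primary screen, cut at about 11% in these data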); settings: E. coli V66 + T4 2- phage, growth OD; at 11.9 µM; stronger effect = higher value
# [5] = E. coli viability inhibition, counter-screen for RecBCD inhibitor project, absorbance, high throughput (AID 651983; in the data active means inhibition above about 20%;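 further: E. coli strain V66 grown with compound alone and no phage infection; 0% = bacteria with DMSO vehicle only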); settings: absorbance (OD) growth, at 11.9 µM, stronger effect = higher value
# [6] = growth loss of phage-infected AddAB-carrying E. coli, confirmation, counter-screen for RecBCD inhibitor project, absorbance, E. coli V3065, T4 phage (AID 651984;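 active means mean inhibition above the solvent-only control wells' mean plus 3 SD, cut at about 22% in these data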;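 further: higher means less bacterial growth from phage killing when AddAB is blocked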); settings: E. coli expressing H. pylori AddAB + T4 phage, OD growth; at 11.9 µM; stronger effect = higher value; gene 2 mutant T4, recBCD-deleted host
# [7] = biological target: Nuclear receptor coactivator 3 (Homo sapiens) (UniProt Q9Y6Q9); test: SRC3 coactivator transcriptional activity inhibitors, confirmation, cell-based, luminescence, quadruplicate (AID 588792;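 active means mean inhibition over 43.08%, the solvent-only control mean plus 3 SD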;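 further: 0% = DMSO treated cells and 100% = gossypol at 36 µM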); settings: HEK293 GAL4-SRC3 luciferase reporter, at 3.6 µM, stronger effect = higher value
# [8] = system: transactivating tegument protein VP16 (Human herpesvirus 1), Gal4-VP16 luciferase reporter; test: VP16 transactivation inhibitors, counter-screen for SRC3 inhibitor project, cell-based, luminescence, high throughput (AID 588794; in the data active means inhibition above about 30%); settings: mammalian cells, VP16-driven luciferase reporter luminescence; at 3.6 µM; stronger effect = higher value
# [9] = biological target: Nuclear receptor coactivator 1 (Homo sapiens) (UniProt Q15788); test: SRC1 coactivator transcriptional activity inhibitors, confirmation, cell-based, luminescence, quadruplicate (AID 588820;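 active means mean inhibition above 46.68%, the untreated control wells mean plus 3 SD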;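 further: 0% = DMSO wells and 100% = gossypol 36 µM treated wells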); settings: HEK293 GAL4-SRC1 luciferase reporter, at 3.6 µM, stronger effect = higher value
# [10] = VP16 transactivation inhibitors, counter-screen for SRC1 inhibitor project, cell-based, luminescence, high throughput (AID 588824); settings: cell-based VP16 transactivation luciferase luminescence; at 3.6 µM; stronger effect = higher value
# [11] = biological target: Serine protease HTRA1 (Homo sapiens) (UniProt Q92743); test: HTRA1 protease inhibitors, retest, confirmation, biochemical, fluorescence polarization (AID 540248;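 active means mean inhibition over three repeats above a set limit taken from the earlier primary screen, cut at about 37% in these data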;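 further: 0% = HTRA1 with DMSO and 100% = wells lacking HTRA1; inhibitors block probe binding so polarization drops and inhibition rises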); settings: recombinant HTRA1, FP-rhodamine activity-based probe, at 5.96 µM, stronger effect = higher value
# [12] = biological target: Platelet-activating factor acetylhydrolase IB subunit alpha1 (Homo sapiens) (UniProt Q15102); test: PAFAH1B3 enzyme inhibitors, confirmation, biochemical, fluorescence polarization, human (AID 493032;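 active means average inhibition over triplicate runs above the hit cutoff set in the earlier primary screen, cut at about 25% in these data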;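 further: 0% = enzyme with DMSO and 100% = wells lacking PAFAH1B3 protein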); settings: recombinant PAFAH1B3, FP-Rh activity-based probe, at 3.39 µM, stronger effect = higher value
# [13] = biological target: Photoreceptor-specific nuclear receptor (Homo sapiens) (UniProt Q9Y5X4); test: NR2E3 agonist confirmation in cells, cell-based, luminescence, CHO-S two-hybrid (AID 624378;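 active means average inhibition above a cutoff equal to the mean inhibition of all tested compounds plus one SD, cut at about 70% in these data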;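 further: 0% = DMSO in NR2E3 cells and 100% = DMSO in cells lacking NR2E3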); settings: CHO-S mammalian two-hybrid NR2E3-NCOR, luciferase luminescence; at 3.98 µM; stronger effect = higher value
# [14] = GAL4-VP16 reporter modulators, confirmation, counter-screen for NR2E3 agonist project, cell-based, luminescence, CHO-S, high throughput (AID 624379;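 active means mean inhibition above a cutoff equal to the average over all tested compounds plus one standard deviation, cut at about 70% in these data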;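 further: 0% = DMSO with VP16-transfected cells and 100% = DMSO with cells lacking VP16; higher means less reporter light so more repression of VP16 activity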); settings: CHO-S GAL4-VP16 luciferase reporter, at 3.98 µM, stronger effect = higher value
# [15] = system: transactivating tegument protein VP16 (Human herpesvirus 1); test: VP16 transactivation reporter inhibitors, counter-screen for SRC2 inhibitor project, cell-based, luminescence, single concentration (AID 652007; in the data active means inhibition above about 36%); settings: cell-based VP16 transactivation luciferase reporter, at 8.9 µM, stronger effect = higher value
# [16] = biological target: Nuclear receptor coactivator 2 (Homo sapiens) (UniProt Q15596); test: SRC2 coactivator transcriptional activity inhibitors, confirmation, cell-based, luminescence, HEK293, triplicate (AID 652008;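 active means mean inhibition above 46.5%, the solvent-only control mean plus 3 SD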;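 further: 0% = DMSO-treated cells and 100% = Gossypol at 36 µM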); settings: HEK293 GAL4-SRC2 luciferase reporter, at 8.9 µM, stronger effect = higher value
# [17] = Gal4-VP16 luciferase reporter inhibitors, counter-screen for COUP-TFII antagonist project, cell-based, luminescence, HEK293 (AID 687007; in the data active means inhibition above about 13%); settings: at 8.5 µM, stronger effect = higher value
# [18] = biological target: COUP transcription factor 2 (Homo sapiens) (UniProt P24468); test: NR2F2 transcriptional activity inhibitors, confirmation, cell-based, luciferase reporter, HEK293, triplicate (AID 687008;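 active means mean inhibition over three repeats above a set limit taken from the earlier primary screen, cut at about 38% in these data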;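 further: 100% = cells given the luciferase reporter alone without the COUP-TF2 vector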); settings: HEK293 NGFI-A luciferase reporter, luminescence; at 8.5 µM; stronger effect = higher value
# Platelet-activating factor acetylhydrolase IB subunit alpha1 (Homo sapiens), sequence (Q15102 whole entry, looked up): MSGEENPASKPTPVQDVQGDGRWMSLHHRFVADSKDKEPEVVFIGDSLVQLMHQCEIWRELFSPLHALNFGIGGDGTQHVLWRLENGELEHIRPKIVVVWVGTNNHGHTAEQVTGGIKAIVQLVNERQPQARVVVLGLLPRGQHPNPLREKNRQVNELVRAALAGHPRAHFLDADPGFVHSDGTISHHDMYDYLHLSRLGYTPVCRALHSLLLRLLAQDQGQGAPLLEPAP
# Nuclear receptor coactivator 3 (Homo sapiens), sequence (Q9Y6Q9 whole entry, looked up, the tested form may be a part): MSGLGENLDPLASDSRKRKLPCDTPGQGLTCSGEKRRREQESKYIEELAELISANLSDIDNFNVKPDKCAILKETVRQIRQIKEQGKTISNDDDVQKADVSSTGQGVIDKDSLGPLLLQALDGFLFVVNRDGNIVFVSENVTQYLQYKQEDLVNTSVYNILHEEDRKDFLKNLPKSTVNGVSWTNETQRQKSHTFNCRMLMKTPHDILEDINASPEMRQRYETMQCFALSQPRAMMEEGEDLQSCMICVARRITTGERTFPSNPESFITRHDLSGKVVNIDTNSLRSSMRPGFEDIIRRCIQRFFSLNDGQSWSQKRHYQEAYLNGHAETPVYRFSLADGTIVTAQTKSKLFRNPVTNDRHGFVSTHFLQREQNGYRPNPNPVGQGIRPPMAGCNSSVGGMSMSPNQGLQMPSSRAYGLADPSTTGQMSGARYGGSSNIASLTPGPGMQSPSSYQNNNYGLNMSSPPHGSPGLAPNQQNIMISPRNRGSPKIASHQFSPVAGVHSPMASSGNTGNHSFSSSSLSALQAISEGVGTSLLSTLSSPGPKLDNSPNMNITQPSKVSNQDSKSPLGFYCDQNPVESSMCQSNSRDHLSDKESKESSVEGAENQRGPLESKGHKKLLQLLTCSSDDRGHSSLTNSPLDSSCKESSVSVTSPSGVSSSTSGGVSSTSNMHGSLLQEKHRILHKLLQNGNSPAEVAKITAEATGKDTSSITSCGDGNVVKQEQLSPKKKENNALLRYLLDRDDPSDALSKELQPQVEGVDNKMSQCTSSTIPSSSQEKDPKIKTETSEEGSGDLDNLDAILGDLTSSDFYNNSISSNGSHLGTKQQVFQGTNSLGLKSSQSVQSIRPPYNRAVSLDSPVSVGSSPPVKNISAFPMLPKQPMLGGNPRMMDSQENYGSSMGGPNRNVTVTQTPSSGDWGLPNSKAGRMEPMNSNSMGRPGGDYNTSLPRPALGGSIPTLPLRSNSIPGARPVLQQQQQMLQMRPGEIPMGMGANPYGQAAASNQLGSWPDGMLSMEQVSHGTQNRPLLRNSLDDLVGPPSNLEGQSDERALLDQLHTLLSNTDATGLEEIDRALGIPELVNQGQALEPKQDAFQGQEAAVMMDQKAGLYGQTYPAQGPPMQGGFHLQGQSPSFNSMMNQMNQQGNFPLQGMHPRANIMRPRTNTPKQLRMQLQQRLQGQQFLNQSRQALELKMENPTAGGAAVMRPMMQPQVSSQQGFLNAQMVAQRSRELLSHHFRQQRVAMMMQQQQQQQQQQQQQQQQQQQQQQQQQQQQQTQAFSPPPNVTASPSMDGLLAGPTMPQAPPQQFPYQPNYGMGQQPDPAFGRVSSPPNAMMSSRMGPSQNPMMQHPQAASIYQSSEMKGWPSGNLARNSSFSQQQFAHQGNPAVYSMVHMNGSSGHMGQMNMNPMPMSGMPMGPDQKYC
# Nuclear receptor coactivator 2 (Homo sapiens), sequence (Q15596 whole entry, looked up, the tested form may be a part): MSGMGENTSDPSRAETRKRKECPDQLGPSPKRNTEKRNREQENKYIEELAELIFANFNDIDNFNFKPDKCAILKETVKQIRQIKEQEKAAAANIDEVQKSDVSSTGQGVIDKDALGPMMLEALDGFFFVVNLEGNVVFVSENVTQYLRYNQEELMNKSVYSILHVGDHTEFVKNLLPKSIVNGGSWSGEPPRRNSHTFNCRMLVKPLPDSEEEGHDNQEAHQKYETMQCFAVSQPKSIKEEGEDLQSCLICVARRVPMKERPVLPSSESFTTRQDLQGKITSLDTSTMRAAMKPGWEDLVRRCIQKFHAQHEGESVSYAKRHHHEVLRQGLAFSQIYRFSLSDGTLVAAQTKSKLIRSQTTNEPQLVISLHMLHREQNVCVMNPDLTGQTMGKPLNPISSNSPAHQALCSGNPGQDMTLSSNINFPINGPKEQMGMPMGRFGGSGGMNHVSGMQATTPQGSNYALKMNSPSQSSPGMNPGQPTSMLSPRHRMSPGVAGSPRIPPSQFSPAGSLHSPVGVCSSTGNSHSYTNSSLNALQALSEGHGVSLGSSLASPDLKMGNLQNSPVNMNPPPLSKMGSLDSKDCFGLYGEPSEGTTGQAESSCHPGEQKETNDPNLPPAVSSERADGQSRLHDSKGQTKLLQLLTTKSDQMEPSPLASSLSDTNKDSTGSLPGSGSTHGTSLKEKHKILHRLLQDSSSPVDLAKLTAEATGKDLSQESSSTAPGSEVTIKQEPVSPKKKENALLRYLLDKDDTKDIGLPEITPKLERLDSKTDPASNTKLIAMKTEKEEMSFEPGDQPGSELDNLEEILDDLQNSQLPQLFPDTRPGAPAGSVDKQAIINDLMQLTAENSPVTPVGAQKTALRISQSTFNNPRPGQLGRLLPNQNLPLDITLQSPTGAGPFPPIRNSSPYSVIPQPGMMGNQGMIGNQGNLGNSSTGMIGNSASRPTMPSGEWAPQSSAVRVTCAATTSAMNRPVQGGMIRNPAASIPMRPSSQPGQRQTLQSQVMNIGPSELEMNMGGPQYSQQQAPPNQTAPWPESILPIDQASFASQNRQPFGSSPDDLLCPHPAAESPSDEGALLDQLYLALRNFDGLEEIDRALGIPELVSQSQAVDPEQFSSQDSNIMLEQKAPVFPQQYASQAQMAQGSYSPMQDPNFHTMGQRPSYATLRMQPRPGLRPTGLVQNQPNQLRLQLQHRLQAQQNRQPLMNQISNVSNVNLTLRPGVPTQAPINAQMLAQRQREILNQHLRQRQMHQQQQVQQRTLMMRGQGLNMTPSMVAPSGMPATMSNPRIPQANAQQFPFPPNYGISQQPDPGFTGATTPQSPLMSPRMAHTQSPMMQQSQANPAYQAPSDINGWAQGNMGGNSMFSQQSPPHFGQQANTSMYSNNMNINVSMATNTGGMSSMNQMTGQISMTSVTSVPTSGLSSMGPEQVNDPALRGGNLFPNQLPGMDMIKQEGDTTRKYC
# Photoreceptor-specific nuclear receptor (Homo sapiens), sequence (Q9Y5X4 whole entry, looked up, the tested form may be a part): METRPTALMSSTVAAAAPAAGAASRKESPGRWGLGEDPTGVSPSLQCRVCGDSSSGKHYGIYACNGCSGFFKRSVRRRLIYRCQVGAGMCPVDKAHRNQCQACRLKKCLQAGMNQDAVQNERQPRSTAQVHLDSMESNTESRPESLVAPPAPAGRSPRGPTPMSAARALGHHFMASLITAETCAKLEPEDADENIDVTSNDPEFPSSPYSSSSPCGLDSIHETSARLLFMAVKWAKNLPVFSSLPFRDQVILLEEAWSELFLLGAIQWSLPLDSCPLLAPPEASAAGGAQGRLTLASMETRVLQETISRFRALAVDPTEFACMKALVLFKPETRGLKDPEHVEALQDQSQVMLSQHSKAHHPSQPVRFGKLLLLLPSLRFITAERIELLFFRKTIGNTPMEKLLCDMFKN
# Nuclear receptor coactivator 1 (Homo sapiens), sequence (Q15788 whole entry, looked up, the tested form may be a part): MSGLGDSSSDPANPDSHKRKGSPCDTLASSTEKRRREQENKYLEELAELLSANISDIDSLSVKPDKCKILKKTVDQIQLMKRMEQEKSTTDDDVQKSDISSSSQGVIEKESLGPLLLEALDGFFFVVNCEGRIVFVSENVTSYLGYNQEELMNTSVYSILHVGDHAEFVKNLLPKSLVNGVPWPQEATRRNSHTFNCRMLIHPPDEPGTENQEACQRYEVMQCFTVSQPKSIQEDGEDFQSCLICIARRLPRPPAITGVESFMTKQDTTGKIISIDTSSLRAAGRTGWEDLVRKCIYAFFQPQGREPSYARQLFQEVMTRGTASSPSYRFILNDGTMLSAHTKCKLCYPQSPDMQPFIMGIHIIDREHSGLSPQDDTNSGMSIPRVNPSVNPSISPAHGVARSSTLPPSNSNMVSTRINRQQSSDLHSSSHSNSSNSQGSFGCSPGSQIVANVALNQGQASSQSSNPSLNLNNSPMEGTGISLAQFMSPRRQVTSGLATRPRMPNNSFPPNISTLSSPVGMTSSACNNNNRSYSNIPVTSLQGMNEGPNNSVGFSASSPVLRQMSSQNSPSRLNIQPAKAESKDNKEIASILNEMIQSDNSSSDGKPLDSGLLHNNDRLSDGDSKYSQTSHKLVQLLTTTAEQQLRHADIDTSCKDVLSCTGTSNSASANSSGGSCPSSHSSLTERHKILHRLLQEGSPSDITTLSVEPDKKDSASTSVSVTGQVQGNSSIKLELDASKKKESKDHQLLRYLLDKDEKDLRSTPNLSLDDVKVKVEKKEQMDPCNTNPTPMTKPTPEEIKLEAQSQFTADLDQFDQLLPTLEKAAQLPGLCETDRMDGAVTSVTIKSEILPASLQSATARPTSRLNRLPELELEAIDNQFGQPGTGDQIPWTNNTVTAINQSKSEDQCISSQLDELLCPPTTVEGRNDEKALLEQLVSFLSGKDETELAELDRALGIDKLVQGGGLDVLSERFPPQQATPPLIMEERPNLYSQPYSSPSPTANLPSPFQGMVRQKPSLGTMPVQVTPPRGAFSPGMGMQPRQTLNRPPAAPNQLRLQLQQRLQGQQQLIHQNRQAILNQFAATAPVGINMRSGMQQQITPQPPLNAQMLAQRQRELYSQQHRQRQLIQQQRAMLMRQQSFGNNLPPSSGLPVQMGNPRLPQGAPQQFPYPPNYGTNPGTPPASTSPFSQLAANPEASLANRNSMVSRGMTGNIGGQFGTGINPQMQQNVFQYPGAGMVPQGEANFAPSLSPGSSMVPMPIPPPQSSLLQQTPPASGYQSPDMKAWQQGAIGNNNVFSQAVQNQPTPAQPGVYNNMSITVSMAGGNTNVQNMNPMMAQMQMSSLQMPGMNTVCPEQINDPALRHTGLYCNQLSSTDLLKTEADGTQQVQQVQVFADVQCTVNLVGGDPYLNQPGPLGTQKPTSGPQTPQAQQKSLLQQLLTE
compound,measurement,setting,value
CC1CCCN(C(=O)c2ccc3c(c2)C(=O)N(CCC2=CCCCC2)C3=O)C1 (stereo unspecified),inhibition,[1],-4.68%
same,inhibition,[2],-0.96%
same,inhibition,[3],-2.15%
CN1CCN(c2cc3c(cc2F)c(=O)c(C(=O)O)cn3CCF)CC1,inhibition,[1],103% (active)
same,inhibition,[2],102% (active)
same,inhibition,[3],103% (active)
same,inhibition,[4],103% (active)
same,inhibition,[5],103% (active)
same,inhibition,[6],102% (active)
COc1ccc(C(=O)c2oc3ccc(Br)cc3c2NC(C)=O)cc1,inhibition,[1],-2.85%
same,inhibition,[2],-1.5%
same,inhibition,[3],-3.05%
Nc1nonc1-n1nnc(C(=O)N/N=C/c2cc(Br)ccc2O)c1CSC1=NCCS1,inhibition,[1],14.2% (active)
same,inhibition,[2],16% (active)
same,inhibition,[3],9.73%
same,inhibition,[7],42.7%
same,inhibition,[8],34.5% (active)
same,inhibition,[9],41%
same,inhibition,[10],33.4% (active)
same,inhibition,[4],6.91%
same,inhibition,[5],9.92%
same,inhibition,[6],10.8%
O=C(N/N=C/c1ccc(O)c(O)c1)C1c2ccccc2Oc2ccccc21,inhibition,[11],76.6% (active)
O=C(CSc1ccc(-c2ccccn2)nn1)Nc1ccccc1,inhibition,[1],5.71%
same,inhibition,[2],6.8% (active)
same,inhibition,[3],5%
same,inhibition,[4],2.01%
same,inhibition,[5],1.79%
same,inhibition,[6],11.1%
CC(=O)c1c(C)n([O-])c2ccccc2[n+]1=O,inhibition,[1],100% (active)
same,inhibition,[2],26.2% (active)
same,inhibition,[3],89.7% (active)
same,inhibition,[4],16.9% (active)
same,inhibition,[5],21.4% (active)
same,inhibition,[6],87.7% (active)
Cc1cccc(NC(=O)Cn2cc(C(=O)c3ccco3)c3ccccc32)c1,inhibition,[1],14.9% (active)
same,inhibition,[2],10.9% (active)
same,inhibition,[3],11.8%
same,inhibition,[4],6.82%
same,inhibition,[5],11.3%
same,inhibition,[6],7.23%
ON=C1/C(=N\O)CC2(C/C1=N/O)OCCO2,inhibition,[12],27.1% (active)
same,inhibition,[4],1.75%
same,inhibition,[5],4.59%
same,inhibition,[6],-10.8%
COc1c(N2CCN(C(=S)Nc3ccccc3F)C(C)C2)c(F)cc2c(=O)c(C(=O)O)cn(C3CC3)c12 (stereo unspecified),inhibition,[1],102% (active)
same,inhibition,[2],100% (active)
same,inhibition,[3],101% (active)
same,inhibition,[4],102% (active)
same,inhibition,[5],103% (active)
same,inhibition,[6],101% (active)
Cc1cc(-c2csc(N)n2)c(C)n1Cc1ccccc1,inhibition,[11],30.6%
COC(=O)N/N=C/c1c[n+]([O-])c2ccccc2[n+]1[O-],inhibition,[1],94.5% (active)
same,inhibition,[2],27.4% (active)
same,inhibition,[3],83.4% (active)
same,inhibition,[4],23.1% (active)
same,inhibition,[5],28% (active)
same,inhibition,[6],91.8% (active)
CCOC(=O)c1ccc(NC(=O)Cn2cnc3cc(C)c(C)cc32)cc1,inhibition,[1],24.2% (active)
same,inhibition,[2],18.4% (active)
same,inhibition,[3],21.4%
same,inhibition,[13],96% (active)
same,inhibition,[14],87.5% (active)
same,inhibition,[4],13.5% (active)
same,inhibition,[5],14.5%
same,inhibition,[6],21.8% (active)
same,inhibition,[15],19.5%
same,inhibition,[16],36.7%
same,inhibition,[17],8.87%
same,inhibition,[18],62.9% (active)
C/[N+]([O-])=C\c1ccc([N+](=O)[O-])o1,inhibition,[1],101% (active)
same,inhibition,[2],42.8% (active)
same,inhibition,[3],99.3% (active)
CC[C@H]1OC(=O)[C@H](C)[C@@H](O[C@H]2C[C@@](C)(OC)[C@@H](O)[C@H](C)O2)[C@H](C)[C@@H](O[C@@H]2O[C@H](C)C[C@H](N(C)C)[C@H]2O)[C@](C)(O)C[C@@H](C)[C@@H]2N[C@@H](COCCOC)O[C@H]([C@H]2C)[C@]1(C)O,inhibition,[1],62.5% (active)
same,inhibition,[2],41% (active)
same,inhibition,[3],37.2% (active)
same,inhibition,[4],33.9% (active)
same,inhibition,[5],34.4% (active)
same,inhibition,[6],42.6% (active)
COc1cccc(Cn2cc(/C=N/NC(=O)c3cc(O)cc(O)c3)c3ccccc32)c1,inhibition,[12],17.6%
O=C1c2ccccc2C(=O)c2c1cccc2N1CCN(Cc2ccccc2)CC1,inhibition,[11],60.1% (active)
CSC(=S)N/N=C/c1c[nH]c2ccccc12,inhibition,[1],24.2% (active)
same,inhibition,[2],11.8% (active)
same,inhibition,[3],29.5% (active)
same,inhibition,[11],33.3%
O=C1c2ccccc2NC(c2ccc(-c3cccc(Cl)c3)o2)N1O (stereo unspecified),inhibition,[1],17.5% (active)
same,inhibition,[2],18.4% (active)
same,inhibition,[3],13.2%
same,inhibition,[4],13.7% (active)
same,inhibition,[5],16.7%
same,inhibition,[6],18.9%
